Several values for one entry are separate records, joined by “and”; a condition that tells them apart may be missing. Identical values can stand only once. The whole screen tested about 5,500 compounds, of which about 2,000 (36%) were called active. Another 18% or so got no clear call; they are omitted. No stated cut-off is given here; in the data, active means normalized growth mostly below about 0.91 (no sharp cut-off); inconclusive means no clear call, values can overlap the other calls; inactive means mostly above about 0.92. This is one part of the list.
Assay: chemical genetic growth profiling, strain panel (AID 1159580);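 further: tested at 20 µM; growth read once vehicle control cultures reached saturation at 30 °C; 1 = growth at the plate median or of vehicle wells; lower values mean less growth of the strain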
Details: S. cerevisiae deletion strains, growth OD

Measured: normalized growth

CC1=C(/C=C/C(C)=C/C=C/C(C)=C\C(=O)O)C(C)(C)CCC1
inactive: locus YAL013W, strain DEP1, active compounds read low 0.968 | locus YAL021C, strain ccr4, active compounds read low 1.01 | locus YAL026C, strain drs2, active compounds read low 0.999 | locus YAL030W, strain snc1, active compounds read low 0.977 | locus YAL040C, strain CLN3, active compounds read low 1.01 | locus YBL061C, strain skt5, active compounds read low 0.984 | locus YBR009C, strain hhf1, active compounds read low 1.01 | locus YBR021W, strain FUR4, active compounds read low 1.02 | locus YBR023C, strain chs3, active compounds read low 0.985 | locus YBR171W, strain sec66, active compounds read low 0.964 | locus YBR229C, strain ROT2, active compounds read low 1 | locus YBR231C, strain swc5, active compounds read low 0.989 | locus YBR279W, strain paf1, active compounds read low 0.996 | locus YCL011C, strain gbp2, active compounds read low 0.994 | locus YCL016C, strain dcc1, active compounds read low 0.999 | locus YCL029C, strain bik1, active compounds read low 0.992 | locus YCL061C, strain MRC1 (second series), active compounds read low 1 | locus YCL069W, strain vba3, active compounds read low 0.986 | locus YCR088W, strain abp1, active compounds read low 0.995 | locus YDL005C, strain med2, active compounds read low 0.979 | locus YDL035C, strain GPR1, active compounds read low 0.95 | locus YDL040C, strain nat1, active compounds read low 0.987 | locus YDL074C, strain BRE1, active compounds read low 0.856 | locus YDL101C, strain DUN1, active compounds read low 1.01 | locus YDL134C, strain PPH21, active compounds read low 1 | locus YDL185W, strain tfp1, active compounds read low 1 | locus YDL192W, strain arf1, active compounds read low 1 | locus YDR001C, strain nth1, active compounds read low 0.987 | locus YDR069C, strain doa4, active compounds read low 0.967 | locus YDR101C, strain arx1, active compounds read low 0.985 | locus YDR137W, strain rgp1, active compounds read low 0.937 | locus YDR150W, strain NUM1, active compounds read low 1.02 and 1.01 | locus YDR159W, strain sac3, active compounds read low 1.01 | locus YDR162C, strain NBP2, active compounds read low 0.957 | locus YDR195W, strain ref2 0.972 | locus YDR297W, strain sur2, active compounds read low 0.987 | locus YDR318W, strain mcm21, active compounds read low 0.97 | locus YDR334W, strain swr1, active compounds read low 0.982 | locus YDR335W, strain msn5, active compounds read low 0.987 | locus YDR363W, strain ESC2, active compounds read low 1.01 | locus YDR388W, active compounds read low 1 | locus YDR392W, strain spt3, active compounds read low 1.01 | locus YDR502C, strain sam2, active compounds read low 0.975 | locus YEL003W, strain gim4, active compounds read low 0.989 | locus YEL037C, strain rad23, active compounds read low 0.979 | locus YEL061C, strain CIN8 (second series), active compounds read low 0.991 | locus YEL061C, strain CIN8, active compounds read low 1 | locus YER002W, strain NOP16, active compounds read low 1.03 | locus YER015W, strain faa2, active compounds read low 0.993 | locus YER016W, strain bim1, active compounds read low 1.02 | locus YER110C, active compounds read low 1 | locus YER111C, strain swi4, active compounds read low 0.954 | locus YER155C, strain BEM2 (second series), active compounds read low 1 | locus YER155C, strain BEM2, active compounds read low 1.01 | locus YER167W, strain BCK2, active compounds read low 0.966 | locus YFR010W, strain ubp6, active compounds read low 0.961 | locus YGL078C, strain dbp3, active compounds read low 1 | locus YGL086W, strain mad1, active compounds read low 0.992 | locus YGL167C, strain pmr1, active compounds read low 0.975 | locus YGL173C, strain kem1, active compounds read low 0.972 | locus YGL227W, strain vid30, active compounds read low 0.974 | locus YGL240W, strain doc1, active compounds read low 0.958 | locus YGL248W, strain PDE1, active compounds read low 0.995 | locus YGL253W, strain hxk2, active compounds read low 0.996 | locus YGR078C, strain PAC10, active compounds read low 0.908 and 1.02 | locus YGR135W, strain pre9, active compounds read low 0.974 | locus YGR229C, strain SMI1, active compounds read low 0.82 and 1.02 | locus YGR252W, strain gcn5, active compounds read low 1.02 | locus YHR013C, strain ard1, active compounds read low 0.982 | locus YHR027C, strain rpn1, active compounds read low 0.997 | locus YHR030C, strain SLT2, active compounds read low 1 and 1.02 | locus YHR079C, strain IRE1 (second series), active compounds read low 0.988 | locus YHR079C, strain IRE1, active compounds read low 1.04 | locus YHR094C, strain hxt1, active compounds read low 0.999 | locus YHR129C, strain ARP1, active compounds read low 0.996 | locus YHR142W, strain chs7, active compounds read low 0.979 | locus YHR200W, strain rpn10, active compounds read low 1 | locus YIL066C, strain RNR3, active compounds read low 0.984 | locus YIL073C, strain SPO22, active compounds read low 0.934 | locus YIL125W, strain kgd1, active compounds read low 0.995 | locus YIR030C, strain dcg1, active compounds read low 1.01 | locus YJL092W, strain hpr5, active compounds read low 0.965 | locus YJL095W, strain BCK1 (second series), active compounds read low 0.99 | locus YJL095W, strain BCK1, active compounds read low 0.918 and 1.01 | locus YJL115W, strain asf1, active compounds read low 0.962 | locus YJL129C, strain trk1, active compounds read low 0.956 | locus YJL134W, strain LCB3, active compounds read low 1 | locus YJL154C, strain vps35, active compounds read low 0.986 | locus YJL164C, strain tpk1, active compounds read low 1.01 | locus YJL166W, strain qcr8, active compounds read low 0.928 | locus YJL168C, strain set2, active compounds read low 0.999 | locus YJL187C, strain SWE1 (second series), active compounds read low 0.986 | locus YJL187C, strain SWE1, active compounds read low 0.994 | locus YJR043C, strain POL32, active compounds read low 0.87 | locus YJR066W, strain TOR1, active compounds read low 0.972
